From PubChem BioAssay
CendR NRP1 mod = alters CendR peptide binding to human NRP-1; O14786; FAM-RPARPAR peptide binding to NRP-1, fluorescence polarization; inhibition, % at 25 µM; actives 0.85% (n = 360,000); AID 602438;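 active = inhibition or corrected inhibition above about 18%, plus a signal ratio from 0.5 to 1.5, limit read from the data, passing the limit was not always enough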
FAS-TE inh = inhibitors of human fatty acid synthase thioesterase domain; recombinant FAS-TE, OMFH fluorogenic substrate, fluorescence endpoint; inhibition, % at 15 µM; actives 0.67% (n = 360,000); AID 602261;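 active = compounds whose normalised, plate-corrected inhibition of enzyme fluorescence in the single-dose primary screen is 50% or more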;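 note: 0% = DMSO with enzyme and 100% = substrate without enzyme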
NadD inh = inhibitors of Staphylococcus aureus NadD. purified NadD enzyme, colorimetric absorbance read-out. inhibition, % at 20 µM. actives 0.78% (n = 360,000); in the data active = inhibition above about 26%
Myeloid diff MLP = myeloid differentiation induction; ER-HoxA9 myeloid progenitors, lysozyme-GFP differentiation, flow cytometry; calls only at 10 µM; actives 1% (n = 360,000);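 active = normalized GFP-positive differentiation at or above the plate's own cutoff, the solvent-only control mean plus 3 SD; inconclusive = no clear call, values can overlap the other calls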;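 note: cells exposed to compound for four days before flow analysis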
CRFR2-BP antag = blocks CRF-induced signaling of the CRF-BP/CRF-R2 complex. inhibition, % at 11.8 µM. HEK293 CRF-R2/CRF-BP, CRF-induced calcium fluorescence. AID 588475. actives 0.59% (n = 350,000);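 active = inhibition of the ligand-induced calcium signal above about 50% at the single tested concentration, limit read from the data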
* = called active by the depositor; i = inactive; ? = inconclusive; . = no result given; + = active, no number. Rows were chosen to be rich in hits. Some 3.6% of all compounds tested hit in one or more screens of this group.

SMILES	CendR NRP1 mod	FAS-TE inh	NadD inh	Myeloid diff MLP	CRFR2-BP antag
CCOc1ccc(/C=C2\SC(=S)N(NS(=O)(=O)c3ccc(C)cc3)C2=O)cc1OC	-8	11	11	i	51*
COc1ccc([C@H]2[C@H]3C=CC[C@@H](C)[C@@H]3C(=O)N2Cc2ccccc2)cc1Cl	28*	15	2	i	1
CCOCCCNC(=O)N1CCOCC1	-5	-10	4	i	-1
COC(=O)CSc1nnc(-c2ccc(NS(=O)(=O)c3ccccc3)cc2)o1	-14	-1	-6	+	-3
CN(C)c1ccc(/C=C2\C(=N)N3N=C(CC(=O)N4CCCCC4)SC3=NC2=O)cc1	-114	-39	18	+	-65
Cc1ccc([C@H]2C[C@H](O)[C@@H](n3cc(COC(=O)c4ccccc4)nn3)CN2C(=O)c2cccs2)cc1	0	0	-3	i	-12
O=C(Cn1nc(-c2ccccc2)oc1=O)OCC(=O)c1ccc(F)c(F)c1	-12	-6	-2	i	7
C=CCNc1nc(-c2cccs2)c(CC(=O)O)s1	-10	-11	-7	i	-14
O=C1N/C(=N/O)S/C1=C/c1cccc([N+](=O)[O-])c1	4	0	-3	i	17
O=C(NCc1cc(C(F)(F)F)ccc1Cl)c1cccc2c1C(=O)c1ccc(N3CCOCC3)cc1S2(=O)=O	-34	-22	0	+	-6
COc1cc(NC(C)CCCNC(C)C)c2ncccc2c1OC (stereo not drawn)	24*	-7	-3	i	-18
Cc1nc2c(s1)sc1ccccc12	8	-6	-3	i	51*
COc1ccc(NC(=O)Cn2c(NCC(C)O)nc3ccccc32)cc1Cl (stereo not drawn)	-6	-5	-6	i	8
CC12CCC3C(CCC4CC(O)CCC43C)C1CC(O)C2 (stereo not drawn)	-9	1	-1	i	8
COC(=O)C1(C)CCCC2(C)c3cc(OC)ccc3C(=O)C(Br)C12 (stereo not drawn)	2	6	-7	i	-31
CCc1noc(C)c1C(=O)OC(C)C(=O)Nc1ccccc1OC (stereo not drawn)	1	-3	-3	i	-3
Cc1cccc(-n2nc3c(c2NC(=O)c2ccc4c(c2)OCO4)CS(=O)(=O)C3)c1C	5	1	-2	i	3
O=C1C2CCCN2C(=O)N1CCCN1CCN(c2cccc(Br)c2)CC1 (stereo not drawn)	0	-2	2	i	-11
Cc1cc(NC(=O)COC(=O)c2cc(S(=O)(=O)N(C)C)ccc2Cl)no1	29*	-4	-5	i	5
Cc1noc(C)c1NC(=O)N(C)C[C@H]1Oc2c(NC(=O)NC(C)C)cccc2C(=O)N([C@H](C)CO)C[C@@H]1C	25*	-9	-1	i	0
Cc1ccc(C(=O)Nc2nnc(CC(=O)N/N=C/c3ccncc3)s2)cc1	-52	-13	15	i	-10
CCc1ccc(NC(=O)C(C)OC(=O)Cn2[nH]c(=O)c3ccccc3c2=O)cc1 (stereo not drawn)	-12	-2	-10	i	-11
Cc1ccc2[nH]c(C)c(CCNC(=O)c3c(N)no[n+]3[O-])c2c1	-11	13	-5	i	-8
CCN=c1scc(-c2ccccc2)n1/N=C/c1ccccn1	12	34	1	+	8
CCCP(=O)(CC(=O)N(CC)CC)c1ccccc1 (stereo not drawn)	20	-6	0	i	58*
SMILES	CendR NRP1 mod	FAS-TE inh	NadD inh	Myeloid diff MLP	CRFR2-BP antag
COc1ccc(CCN(Cc2nc3ccccc3c(=O)[nH]2)C(=O)C2CC2)cc1	12	-7	3	i	-3
CC(Sc1nnc(NC2CCCCC2)s1)C(=O)Nc1ccc2c(c1)C(=O)c1ccccc1C2=O (stereo not drawn)	0	44	38*	i	-31
CC(C)(C)c1nnc2sc(SCC(=O)c3ccc(Cl)cc3)nn2c1=O	0	51*	0	i	-22
Cn1c(=O)c2c(-c3ccccc3)n(-c3ccc(N)cc3)cc2n(C)c1=O	37*	-2	7	i	.
O=C(NNc1c2ccccc2nc2ccccc12)c1ccc(O)cc1O	-26	13	31*	.	25
C[C@H](CO)N1C[C@H](C)[C@@H](CN(C)C(=O)Nc2ccc3c(c2)OCO3)Oc2c(NC(=O)Nc3ccc4c(c3)OCO4)cccc2C1=O	23	55*	3	i	1
CC(C)NC(=O)c1onc(CSc2cccc(Cl)c2)c1C(=O)O	-10	-6	-3	i	3
Cc1cn([C@H]2C[C@H](O)[C@@H](COS(=O)(=O)O)O2)c(=O)[nH]c1=O	6	-4	3	i	-14
Cc1cccc(NC(=O)c2cccc([N+](=O)[O-])c2O)c1C	-5	-7	-6	i	59*
O=C(c1ccoc1)N1CCN(c2cc(-c3ccco3)nc3cc(-c4ccccc4)nn23)CC1	-28	22	10	i	22
Cc1ccc(S(=O)(=O)Nc2cc(=O)[nH]c(SCC(=O)Nc3cccc(C(F)(F)F)c3)n2)cc1	0	-1	1	i	110*
CCOC(=O)C1CCN(C(=O)c2ccc3c(Cl)c4c(nc3c2)CCCC4)CC1	12	43	0	i	4
Cc1cccc(N(CC(=O)N/N=C/c2cc([N+](=O)[O-])ccc2Cl)S(C)(=O)=O)c1C	16	51*	2	i	-12
Nc1c(C(=O)NC2CC2)sc2nc3c(c(-c4ccco4)c12)CC/C3=C/c1ccco1	-172	-14	93*	i	4
CCOC(=O)Cn1c(=NC(=O)c2ccc([N+](=O)[O-])s2)sc2ccccc21	56*	-13	3	i	-30
COc1ccc(/C=C(\C#N)C(=O)Nc2cc(S(=O)(=O)N3CCOCC3)ccc2N2CCCC2)cc1	9	34	10	i	-40
COc1ccc(/C=C2/C(=O)N=C(N)N2C)cc1OC	-3	-74	-5	+	25
Cn1nnnc1SCc1nnc(-c2ccc(F)cc2)o1	25*	-6	-5	i	11
Cc1ccc(C(=O)NCC(=O)OCC(=O)c2cc(C)n(Cc3ccco3)c2C)cc1	33*	9	-4	i	12
CCN1C(=O)C(=O)N(Cc2ccc(OC)c(F)c2)C1=O	-7	-2	-6	i	84*
COc1ccc2c(c1)C(CC(C)=O)N(c1ccc(-c3cnc(OC)nc3)cc1)C(c1ccsc1)=C2 (stereo not drawn)	-2	26	22	i	.
COc1ccc(CN(Cc2cccn2C)C(=O)c2cc3cc(OC)ccc3[nH]2)cc1	3	31	-1	i	-4
CCOc1ccc(-c2nn(-c3ccccc3)cc2/C=C2\SC(N)=NC2=O)cc1C	7	8	32*	i	25
O=C(O)c1ccc(CNCc2c(Cl)cccc2Cl)cc1	8	-8	9	i	-10
